Sampled rows, rich in hits. Any-hit rate of the full collection: about 3.6%.
Giardia FBPA inh – inhibitors of Giardia lamblia fructose-1,6-bisphosphate aldolase | AID 2451 | Potency, µM (doses to about 59.6 µM), usual class: inhibitors | purified Giardia FBPA | 290,000 compounds, 0.71% hits; also: nearly all actives have a fitted effect of over 55% in size
Target sequence (A8B2U2 whole entry, looked up): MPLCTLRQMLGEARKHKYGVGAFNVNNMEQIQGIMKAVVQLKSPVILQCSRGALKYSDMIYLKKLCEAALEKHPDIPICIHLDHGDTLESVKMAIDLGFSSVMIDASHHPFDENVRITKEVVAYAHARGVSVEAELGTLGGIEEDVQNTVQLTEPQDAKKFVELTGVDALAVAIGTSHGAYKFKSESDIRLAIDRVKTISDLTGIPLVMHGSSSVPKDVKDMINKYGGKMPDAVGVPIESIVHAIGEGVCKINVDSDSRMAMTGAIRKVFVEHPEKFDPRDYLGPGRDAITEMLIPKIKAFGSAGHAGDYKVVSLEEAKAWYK
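40 nM FBPA preincubated 10 min at RT with compound (up to 57.5 uM final), then substrate plus GAPDH/TPI/NAD/arsenate coupling and diaphorase/resazurin added. Fluorescence read after 20 min at RT, 525/598 nm.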
AmpC inh detg – AmpC beta-lactamase inhibition with detergent present | AmpC hydrolysis of nitrocefin, absorbance 480 nm, 0.01% Triton | Potency, µM (highest dose often 114 µM), usual class: inhibitors | 370,000 compounds, 0.041% hits; also: nearly all actives have a fitted effect of over 25% in size
Target sequence (P00811 whole entry, looked up): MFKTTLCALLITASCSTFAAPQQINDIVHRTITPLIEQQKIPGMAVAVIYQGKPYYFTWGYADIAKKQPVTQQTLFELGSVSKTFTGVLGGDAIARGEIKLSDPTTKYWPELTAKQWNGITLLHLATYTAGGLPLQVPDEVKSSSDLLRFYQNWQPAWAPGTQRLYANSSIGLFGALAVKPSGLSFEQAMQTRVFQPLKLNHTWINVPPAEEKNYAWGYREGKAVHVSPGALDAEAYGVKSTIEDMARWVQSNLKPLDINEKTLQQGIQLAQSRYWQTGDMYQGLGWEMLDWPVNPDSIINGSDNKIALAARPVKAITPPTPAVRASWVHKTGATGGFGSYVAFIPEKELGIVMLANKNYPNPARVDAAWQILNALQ
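AmpC (5.3 nM in the dispensed reagent) in 20 mM phosphate pH 7.0 with 0.01% (detergent screen) or 0.0001% Triton X-100 was preincubated with compounds for 15 min at room temperature. Nitrocefin was then added from an 800 uM solution, and hydrolysis was followed at 480 nm.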
Sm TGR block – S. mansoni TGR enzyme inhibition; Q962Y6; purified TGR, DTNB reduction, TNB absorbance 405 nm; Potency, µM (series often up to 114 µM), hits mostly inhibitors; 360,000 compounds, 3% hits; AID 485364; also: nearly all actives have a fitted effect of over 60% in size
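Kinetic colorimetric format: TGR-catalysed, NADPH-driven DTNB reduction monitored via TNB absorbance. Enzyme dispensed at 20 nM; compound exposure 15 min at room temperature before reaction start.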
AmpC inh no detg – blocks E. coli AmpC beta-lactamase in detergent-free assay. P00811. AmpC nitrocefin hydrolysis, absorbance 480 nm, 0.0001% Triton. Potency, µM (top dose mostly 57.1 µM), usual class: inhibitors. 330,000 compounds, 0.52% hits; also: nearly all actives have a fitted effect of over 20% in size
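AmpC (5.3 nM in the dispensed reagent) in 20 mM phosphate pH 7.0 with 0.01% (detergent screen) or 0.0001% Triton X-100 was preincubated with compounds for 15 min at room temperature. Nitrocefin was then added from an 800 uM solution, and hydrolysis was followed at 480 nm.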
Numbers stand for hits; n = inactive; u = inconclusive; x = no result shown; [ ] = dose if it differs, or a comment. Calls follow the shape of the dose curve; as a rule, active = well fitted curve in the direction sought with a large enough effect; inconclusive = small, poorly fitted or top-dose-only effect, or another doubt; inactive = no such curve, though single readings can be large; an effect the other way counts as inactive or inconclusive.

SMILES	Giardia FBPA inh	AmpC inh detg	Sm TGR block	AmpC inh no detg
CC1=NOC(=O)/C1=C/c1ccc2c(c1)OCO2	n	n	n	n
CCOc1ccc2[nH]c(=O)c(C(c3nnnn3C3CCCCC3)N3CCN(C)CC3)cc2c1 (stereo not given)	n	n	u	n
C/C(CC1CC(COCC(C)C)OC1=O)=N\Nc1nc(-c2ccccc2)cs1 (stereo not given)	n	n	56µM	u
O=c1c2[nH]c3ccc(F)cc3c2ncn1CCN1CCN(Cc2ccccc2)CC1	n	u	n	0.32µM
O=C(O)CC1C(=O)NCCN1C/C=C/c1ccccc1 (stereo not given)	n	u	39.8µM	n
CSc1nc2ccsc2c(=O)n1-c1ccccn1	n	n	n	n
O=C1N=c2ccc(Br)cc2=C1c1sc(=S)n(NS(=O)(=O)c2ccccc2)c1O	n	n	11µM	n
COC(=O)CSc1nc(-c2ccccc2)cc(-c2ccco2)c1C#N	n	n	31.6µM	n
COc1ccccc1NC(=O)c1c(NCc2ccc(C)o2)sc2c1CCC(C)C2 (stereo not given)	x	n	32µM	x
O=C(CCC(=O)NC1CCCCC1)N/N=C/c1ccncc1	n	n	n	n
Cc1ccc(S(=O)(=O)NCC(=O)NCC(=O)NC(C)c2ccccc2Br)cc1C (stereo not given)	n	n	n	n
CC1(C)CC(NC(=O)c2ccccc2)CC(C)(C)N1	n	n	n	n
Cc1cc2c(c(=O)n1Cc1cccnc1)C(c1cccs1)C(C#N)=C(N)O2 (stereo not given)	n	n	10µM	n
CCc1ccc(S(=O)(=O)c2nnn3c2nc(N(CC)Cc2ccccc2)c2cc(Cl)ccc23)cc1	x	n	n	x
Nc1c(N(CCC2=CCCCC2)C(=O)COc2ccc(F)cc2)c(=O)[nH]c(=O)n1Cc1ccccc1	x	n	n	n
COc1ccc(-n2nc3c(c2NC(=O)CCl)CSC3)cc1	n	n	8.9µM	n
CN1C2CCC1/C(=C/c1cccn1C)C(=O)/C2=C\c1cccn1C	u	n	35.5µM	n
O=C(/C=C/c1ccc([N+](=O)[O-])cc1)NCc1ccccn1	n	n	n	n
C=C(C)c1cc2c(ccc3ccc(=O)oc32)o1	x	x	x	n
O=C(c1ccc(F)c(S(=O)(=O)N2CCOCC2)c1)N1CCc2ccccc21	n	n	n	n
O=C(C(Cc1ccccc1)n1cccc1)N1CCc2ccccc21 (stereo not given)	n	u	35.5µM	n
CCSc1nnc(SCC(=O)Nc2cc(C)on2)s1	x	x	x	n
CN(C)/C=N/c1nc(Sc2ccc(C(F)(F)F)cc2[N+](=O)[O-])n[nH]1	n	n	n	n
CCOC(=O)c1ccc(-n2c(CCC(=O)O)ccc2-c2ccc(F)cc2)cc1	n	n	22µM	n
Cc1ccc(C(=O)Nc2ncccc2O)o1	x	n	n	n
SMILES	Giardia FBPA inh	AmpC inh detg	Sm TGR block	AmpC inh no detg
CN(C)S(=O)(=O)c1ccc(S(=O)(=O)N(CC(=O)Nc2ccccc2)Cc2ccco2)cc1	n	u	n	n
COc1ccccc1N1CCN(C2CC(=O)N(c3ccccc3)C2=O)CC1 (stereo not given)	n	n	u	n
Cc1cc(C)nc(S/C=C/C(=O)c2ccc(F)cc2)n1	n	n	0.708µM	n
CC(C)N1C(=O)/C(=C/C=C/c2ccco2)C(=O)N(Cc2ccco2)C1=O	n	n	3.5µM	n
CC(=O)c1ccc(NC(=O)/C=C/c2ccc(C)o2)cc1	x	n	11.2µM	x
COc1ccc(CN2CCN(Cc3ccc(C)cc3)C(CCO)C2)cc1OC (stereo not given)	n	n	n	n
C=CCn1c(SCC(=O)Nc2ccccc2OC)nnc1-c1ccco1	n	n	45µM	n
CCOC(=O)c1ccc(NC(=O)Nc2ccc(F)cc2)cc1	n	n	n	u
CN1CCN2c3ccccc3CC3(C(=O)N(C)C(=O)N(C)C3=O)C2C1 (stereo not given)	n	n	n	n
COc1ccccc1NC(=O)CN(Cc1ccco1)C(=O)c1ccc(=O)[nH]c1	n	n	n	n
COc1ccc(-c2nc(CS(=O)CC(=O)NC3CCCCC3)c(C)o2)cc1OC (stereo not given)	x	n	35µM	n
CCOC(=O)c1ccc(NC(=O)c2ccc3c(c2)CCN3S(=O)(=O)c2ccc(Cl)cc2)cc1	x	n	n	x
O=C(C1=C(O)C(=O)N(CCc2ccccc2)C1c1ccncc1)c1cc2ccccc2o1 (stereo not given)	n	n	x	n
CN=c1nc(-c2ccccc2)n(-c2ccccc2)s1	n	n	1.1µM	n
Cc1ccc(C(=O)N2CCCC(C(=O)c3ccc(Oc4ccccc4)cc3)C2)cn1 (stereo not given)	n	n	n	n
CCCOC(=O)/C(=C\C=C\c1ccco1)NC(=O)c1ccccc1	n	n	8.9µM	n
COc1cc2c(C#CCCCO)c(-c3ccc(C#N)cc3)oc(=O)c2cc1OC	x	n	32µM	n
CCC(=O)N1CCCC(C(=O)c2ccc(-c3ccccc3)cc2)C1 (stereo not given)	n	n	n	n
CN(C)c1ncc2nc(-c3ccc(Cl)cc3)c(=O)n(CCC#N)c2n1	n	x	x	x
CCOC(=O)c1c(NC(=O)C2=COCCO2)sc2c1CCN(C(=O)OC)C2	x	u	n	n
O=C(CNC(=O)c1ccc(Br)o1)NCC(=O)OCc1ccccc1	x	u	n	n
CCOc1ccc2nc(NC(=O)CN3C(=O)NC4(CCCC4)C3=O)sc2c1	x	u	n	n
O=C(O)c1ccccc1C(=O)N1CC=C(c2ccccc2)CC1	n	n	35µM	n
N#Cc1c(N2CCNCC2)nc(-c2ccco2)c2c1CCCC2	n	n	n	n
COCCCN1C(=O)/C(=C/c2ccc(CNS(=O)(=O)c3ccccc3)o2)C(C(=O)OC)=C1C	u	n	11µM	n
SMILES	Giardia FBPA inh	AmpC inh detg	Sm TGR block	AmpC inh no detg
Cc1ccc(NC(=O)c2nc(S(=O)(=O)Cc3ccccc3C)ncc2Cl)cc1C	n	n	11µM	n
CN(CCCNC(=O)CSc1cc(=O)n(C)c2ccc(Cl)cc12)Cc1ccccc1	n	n	n	n
C=CCN(C(=O)CCS(=O)(=O)c1cccc2nsnc12)c1ccccc1	n	n	25.1µM	n
COc1ccc(-c2nc(CN3CCN(C(=O)c4ccco4)CC3)c(C)o2)cc1OC	n	n	28.2µM	n
O=C(NCC(c1ccco1)S(=O)(=O)c1ccc(Cl)cc1)c1ccccc1F (stereo not given)	x	n	2.51µM	x
CC1(C)CC(Nc2ccc(Nc3ccccc3)cc2)CC(C)(C)N1	n	n	6.31µM	n
